In PubChem BioAssay (NCATS):
Results filed as inconclusive are left out. Entries that show only a call come without a potency. Activity calls are given as the source filed them. Unless noted, calls follow the shape of the dose curve; as a rule, active = well fitted curve in the direction sought with a large enough effect; inconclusive = small, poorly fitted or top-dose-only effect, or another doubt; inactive = no such curve, though single readings can be large; an effect the other way counts as inactive or inconclusive.

Columns and labels:
[1] = target: Cytochrome P450 3A4 (Homo sapiens) (UniProt P08684); assay: qHTS Assay for Activators of Cytochrome P450 3A4 (AID 885); also: nearly all actives have a fitted effect of over 65% in size
How it was run: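 CYP3A4 activity: Luciferin-PPXE O-dealkylation, 25uM substrate, 200mM KPO4, RT throughout. Read-out is luciferase luminescence; higher values reflect activation.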

[2] = Confirmation and Secondary Assay for Modulators of Hemoglobin Beta Chain Splicing at IVS2 654 locus (AID 910);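 also: HeLa cells stably carrying EGFP split by mutant beta-globin IVS2-654 intron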
How it was run: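 HeLa cells stably expressing EGFP interrupted by β-globin IVS2-654 intron, seeded overnight in Opti-MEM/2% FCS, then treated 2 days at 37 °C. Restored splicing read as total peak GFP intensity per well by laser scanning cytometry (488 nm excitation, 500–520 nm emission); 500 nM antisense PNA as control.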

[3] = Confirmation and Secondary Assay for Modulators of Hemoglobin Beta Chain Splicing at IVS2 705 locus (AID 930);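 also: HeLa cells stably expressing the EGFP-705 splicing reporter; GFP fluorescence per well restored by corrected splicing of the IVS2-705 intron in EGFP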
How it was run: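 HeLa EGFP-705 reporter; 500 cells/well, o/n 37C 5% CO2; cpd 2 d; 488 ex/500-520 em laser scan; total peak GFP intensity/well. Ref: 500 nM […] antisense PNA.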

[4] = qHTS Assay for Lipid Storage Modulators (AID 1519; calls by dose curve); conditions: Drosophila S3 cells, BODIPY lipid droplet/cell ratio, laser cytometry, cells loaded with oleic acid; for activity change, negative = inhibition: at 57.5 µM (top of the series)
How it was run: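 Cells seeded at 5,000 per well were treated with compounds over a concentration series and loaded with oleic acid (400 uM, as added). Lipid droplet fluorescence (488 nm excitation, 500-530 nm channel) was read by laser-scanning cytometry and normalized to 20 uM Triacsin C.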

[5] = target: Ubiquitin carboxyl-terminal hydrolase 1 (Homo sapiens) (UniProt O94782); assay: Inhibitors of USP1/UAF1: Pilot qHTS (AID 504865);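 also: rhodamine fluorescence freed from ubiquitin-rhodamine substrate followed over time; top concentration of the series differs between compounds; nearly all actives have a fitted effect of over 35% in size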
How it was run: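 Enzyme-free wells gave the negative control, while test wells held 1nM USP1/UAF1 preincubated with compound for 15 min at room temperature. Ub-Rho at 150nM final started the reaction, and fluorescence at 480/540 nm was recorded kinetically.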

[6] = measured here: cell count channel max response
[7] = measured here: lipid channel max response

Ubiquitin carboxyl-terminal hydrolase 1 (Homo sapiens), sequence (O94782 whole entry, looked up): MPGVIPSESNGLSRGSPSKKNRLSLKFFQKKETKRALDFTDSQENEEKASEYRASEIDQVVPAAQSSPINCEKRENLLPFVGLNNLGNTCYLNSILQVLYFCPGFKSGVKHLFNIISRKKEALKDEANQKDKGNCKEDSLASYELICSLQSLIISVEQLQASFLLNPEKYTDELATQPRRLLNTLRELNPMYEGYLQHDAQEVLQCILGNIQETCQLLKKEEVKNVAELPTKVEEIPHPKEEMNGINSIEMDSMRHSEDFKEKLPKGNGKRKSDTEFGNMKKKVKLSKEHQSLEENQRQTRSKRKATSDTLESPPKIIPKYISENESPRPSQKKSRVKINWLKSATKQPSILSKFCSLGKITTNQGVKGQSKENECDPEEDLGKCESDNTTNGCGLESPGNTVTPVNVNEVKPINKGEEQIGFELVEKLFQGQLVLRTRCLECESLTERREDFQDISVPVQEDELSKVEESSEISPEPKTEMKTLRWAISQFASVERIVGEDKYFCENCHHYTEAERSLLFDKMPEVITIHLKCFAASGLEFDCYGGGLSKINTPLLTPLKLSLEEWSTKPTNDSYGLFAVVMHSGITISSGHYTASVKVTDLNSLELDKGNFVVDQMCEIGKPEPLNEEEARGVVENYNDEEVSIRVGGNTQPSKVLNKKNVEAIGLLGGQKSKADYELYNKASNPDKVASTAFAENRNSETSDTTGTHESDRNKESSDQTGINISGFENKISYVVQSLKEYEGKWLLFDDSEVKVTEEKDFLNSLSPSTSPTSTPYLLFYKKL
Cytochrome P450 3A4 (Homo sapiens), sequence (P08684 whole entry, looked up): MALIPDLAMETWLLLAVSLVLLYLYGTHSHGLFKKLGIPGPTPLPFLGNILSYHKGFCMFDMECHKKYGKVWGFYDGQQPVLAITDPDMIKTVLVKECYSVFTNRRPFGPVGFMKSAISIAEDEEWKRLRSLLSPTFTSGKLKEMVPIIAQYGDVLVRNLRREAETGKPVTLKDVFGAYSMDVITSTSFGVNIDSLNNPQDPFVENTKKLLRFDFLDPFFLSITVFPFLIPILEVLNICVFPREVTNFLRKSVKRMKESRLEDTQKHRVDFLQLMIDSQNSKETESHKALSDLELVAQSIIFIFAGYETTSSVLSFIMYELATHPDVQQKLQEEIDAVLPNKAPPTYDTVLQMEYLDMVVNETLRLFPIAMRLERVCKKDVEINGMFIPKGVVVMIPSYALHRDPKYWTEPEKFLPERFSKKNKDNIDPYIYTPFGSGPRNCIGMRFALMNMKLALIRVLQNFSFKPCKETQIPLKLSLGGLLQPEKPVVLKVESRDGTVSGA

| Structure (SMILES) | Potency [1] | Potency [2] | Potency [3] | activity change, negative = inhibition [4] | max response [4, 6] | max response [4, 7] | Potency [5] |
| --- | --- | --- | --- | --- | --- | --- | --- |
| CC1(C)C(O)C=C[C@@]2(C)C1CC(=O)O[C@@]1(C)C3=CC(=O)OC(c4ccoc4)[C@]3(C)CCC21 (stereo partly drawn) | inactive | inactive | inactive | 9.57% (inactive) | 1.87% | 14.6% | inactive |
| C=C1C(=O)OC2CC1C(OC(C)=O)CC(C)=CCCC(C)=CCC[C@@]2(C)O (stereo partly drawn) | inactive | inactive | inactive | -0.0283% (inactive) | 10.1% | 14.3% | inactive |
| CC(CCC(=O)O)C1CCC2C3C(O)C[C@@H]4CC(O)CC[C@@]4(C)C3CC(O)[C@]12C (stereo partly drawn) | – | inactive | – | 4.41% (inactive) | -4.16% | 0.136% | inactive |
| CC(=O)C1CCC2C3CC(C)C4=CC(=O)CC[C@@]4(C)C3C(O)C[C@@]12C (stereo partly drawn) | inactive | inactive | inactive | 8.05% (inactive) | 8.18% | 24.3% | inactive |
| COc1cccc(O)c1O | inactive | inactive | inactive | 7.71% (inactive) | 9.09% | 20.7% | inactive |
| COC(=O)CC1C(C)(C)C(OC(C)=O)C2CC3=C4CC(=O)OC(c5ccoc5)[C@]4(C)CCC3[C@@]1(C)C2=O (stereo partly drawn) | inactive | inactive | inactive | -5.96% (inactive) | 14.6% | 10% | inactive |
| COc1ccc(-c2cc(=O)c3c(O)c(OC)c(OC)c(OC)c3o2)cc1OC | inactive | inactive | inactive | -11% (inactive) | -6.36% | -17.8% | inactive |
| CC(=O)O[C@](C)(CCC=C(C)C)C1CC=C(C)CC1 (stereo partly drawn) | inactive | inactive | inactive | 3.31% (inactive) | 17.9% | 22% | inactive |
| COC(=O)c1c(C)cc(OC)cc1O | inactive | inactive | inactive | 8.17% (inactive) | 10% | 23.5% | inactive |
| CC1(C)CC2C1CCC1(C)OC1CCC2(C)O (stereo not drawn) | inactive | inactive | inactive | -2.16% (inactive) | -0.415% | 2.87% | inactive |
| Oc1ccc(C2Oc3cc(O)cc(O)c3CC2O)cc1 (stereo not drawn) | inactive | inactive | inactive | 14.6% (inactive) | -6.15% | 20.5% | inactive |
| CC(=O)OCC(=O)[C@]1(O)C(C)CC2C3CCC4=CC(=O)C=C[C@@]4(C)[C@]3(F)C(O)C[C@@]21C (stereo partly drawn) | inactive | inactive | inactive | -6.8% (inactive) | 9.77% | 2.72% | inactive |
| Cc1cc(=O)oc2c(O)c(O)ccc12 | inactive | inactive | inactive | -5.44% (inactive) | -3.48% | -9.34% | inactive |
| CC(C)=CCc1c(O)cc2oc(C)cc(=O)c2c1O | inactive | inactive | inactive | 2.12% (inactive) | -3.81% | -0.981% | inactive |
| COC(=O)C1OC(=O)C2O[C@@]23[C@]2(C)C(OC(C)=O)CC4C(C)(C)C(=O)CC[C@]4(C)C2CC[C@@]13C (stereo partly drawn) | inactive | inactive | inactive | -1.69% (inactive) | -0.434% | 4.55% | inactive |
| O=C(NC1CCCCC1)NC1CCCCC1 | inactive | inactive | inactive | 9.61% (inactive) | 16.8% | 30.7% | inactive |
| CCC(=O)OCC(=O)C1(OC(=O)CC)C(C)CC2C3C(Cl)CC4=CC(=O)C=C[C@@]4(C)C3C(O)C[C@@]21C (stereo partly drawn) | – | inactive | – | 4.4% (inactive) | 1.88% | 8.57% | inactive |
| COc1cc(-c2cc(=O)c3c(O)c(OC)c(OC)c(OC)c3o2)cc(OC)c1OC | inactive | inactive | inactive | 0.715% (inactive) | 5.14% | 8.84% | inactive |
| CCCCN1CCCCC1C(=O)Nc1c(C)cccc1C (stereo not drawn) | inactive | inactive | inactive | 7.02% (inactive) | 11.8% | 21.2% | inactive |
| COc1ccc(-c2coc3cc(O)ccc3c2=O)c(OC)c1 | inactive | inactive | inactive | -0.403% (inactive) | 3.06% | 3.26% | inactive |
| CC(N)C(O)c1cccc(O)c1 (stereo not drawn) | – | inactive | – | 8.66% (inactive) | 6.62% | 19.6% | inactive |
| O=C(CCc1ccc(O)cc1)c1c(O)cc(O)cc1O[C@H]1OC(CO)C(O)C(O)C1O (stereo partly drawn) | inactive | inactive | inactive | 6.17% (inactive) | 25.3% | 27.2% | inactive |
| CCCC1OC2CC3C4CCC5=CC(=O)C=CC5(C)C4C(O)CC3(C)[C@]2(C(=O)CO)O1 (stereo partly drawn) | inactive | inactive | inactive | 8.38% (inactive) | 24.3% | 37.9% | inactive |

| Structure (SMILES) | Potency [1] | Potency [2] | Potency [3] | activity change, negative = inhibition [4] | max response [4, 6] | max response [4, 7] | Potency [5] |
| --- | --- | --- | --- | --- | --- | --- | --- |
| CC(C)=CCOc1cc2oc(=O)ccc2cc1O | inactive | inactive | inactive | 12.4% (inactive) | -16.3% | -2.91% | inactive |
| Cc1cc(O)c(C=O)c(O)c1C(=O)O | inactive | inactive | inactive | 3.98% (inactive) | 6.58% | 11.5% | inactive |
| CC(=O)OC1C[C@]2(C)[C@@H](CC(O)C3[C@]4(C)CCC(O)C(C)[C@@H]4CC[C@]32C)/C1=C(/CCC=C(C)C)C(=O)O (stereo partly drawn) | – | inactive | – | 5.26% (inactive) | 12.3% | 24.1% | inactive |
| COc1cc2cc[n+]3cc4c(OC)c(OC)ccc4cc3c2cc1OC | inactive | inactive | inactive | 10.9% (inactive) | 22.9% | 39.6% | inactive |
| C=C[C@]1(C)CC(=O)[C@@]2(O)[C@@]3(C)C(O)CCC(C)(C)C3C(O)C(OC(C)=O)[C@@]2(C)O1 (stereo partly drawn) | inactive | inactive | inactive | 3.86% (inactive) | 19.4% | 25.9% | inactive |
| CC1CC2C3CCC4=CC(=O)C=C[C@]4(C)[C@@]3(Cl)C(O)C[C@]2(C)C1(OC(=O)c1ccco1)C(=O)CCl (stereo partly drawn) | inactive | inactive | inactive | 12.6% (inactive) | -6.79% | 6.32% | inactive |
| O=C(/C=C/c1ccccc1)OC1CC(O)C2(O)C=CO[C@@H](OC3OC(CO)C(O)C(O)C3O)C12 (stereo partly drawn) | inactive | inactive | inactive | 3.28% (inactive) | -10.8% | 7.13% | inactive |
| COc1c(O)cc2c(-c3ccccc3)cc(=O)oc2c1OC | inactive | inactive | inactive | 5.27% (inactive) | 6.33% | 14.2% | inactive |
| CC(=O)OC1C[C@]2(C)C(C(C)=O)CCC2C2CCC3=CC(=O)CC[C@@]3(C)C12 (stereo partly drawn) | – | inactive | inactive | 9.05% (inactive) | 25.2% | 39.7% | inactive |
| NCC1O[C@@H](OC2C(N)CC(N)C(O)C2O[C@@H]2OC(CO)C(O)C2O)C(N)C(O)C1O (stereo partly drawn) | – | inactive | inactive | 6.74% (inactive) | 5.17% | 12.7% | inactive |
| COc1ccc(C2Oc3cc(OC)cc(OC)c3CC2O)cc1 (stereo not drawn) | – | inactive | inactive | 5.15% (inactive) | 15.1% | 23.9% | inactive |
| O=c1c2ccccc2oc2ccccc12 | – | inactive | inactive | 15% (inactive) | 9.44% | 28% | inactive |
| CC(C)(C)NC[C@@H](O)COc1nsnc1N1CCOCC1 | – | inactive | inactive | 13.4% (inactive) | 16.2% | 36.5% | inactive |
| C[C@]12CCC3c4ccc(OC(=O)c5ccccc5)cc4CCC3C1CCC2=O (stereo partly drawn) | – | inactive | inactive | 11.1% (inactive) | 14.4% | 28.4% | inactive |
| NCC1O[C@@H](OC2C(N)C[C@H](N)[C@@H](O[C@H]3OC(CO)C(O)C(N)C3O)C2O)C(O)C(O)C1O (stereo partly drawn) | – | inactive | inactive | 12.1% (inactive) | 13.1% | 29.6% | inactive |
| CC(C)CC(NC(=O)OCC1c2ccccc2-c2ccccc21)C(=O)O (stereo not drawn) | – | inactive | – | 2.46% (inactive) | 10.8% | 14.5% | inactive |
| NC(Cn1ccc(=O)c(O)c1)C(=O)O (stereo not drawn) | – | inactive | inactive | 3.76% (inactive) | 3.01% | 10.8% | inactive |
| CC(=O)OC1C(=O)[C@@]2(C)C(O)CC3OC[C@]3(OC(C)=O)C2C(OC(=O)c2ccccc2)[C@]2(O)CC(OC(=O)C(O)C(NC(=O)c3ccccc3)c3ccccc3)C(C)=C1C2(C)C (stereo partly drawn) | – | inactive | inactive | -3.78% (inactive) | 1.34% | -0.503% | inactive |
| CC(=O)SC1CC2=CC(=O)CC[C@@]2(C)C2CC[C@@]3(C)[C@@H](CC[C@@]34CCC(=O)O4)C12 (stereo partly drawn) | – | inactive | inactive | -11.4% (inactive) | 20.1% | 9.46% | inactive |
| COc1cc(C(=O)OC2CC[C@]3(C)C4CCC5[C@]6(O)CC(O)[C@]7(O)C(CN8CC(C)CCC8[C@]7(C)O)[C@]6(O)C[C@@]53O[C@]24O)cc(OC)c1OC (stereo partly drawn) | – | inactive | inactive | 4.04% (inactive) | 17.4% | 24.2% | inactive |
| C=C1C[C@@]23C[C@@]1(O)CCC2[C@@]12C=CC(O)[C@](C)(C(=O)O1)C2C3C(=O)O (stereo partly drawn) | – | inactive | inactive | 1.95% (inactive) | 6.93% | 10.6% | inactive |
| COc1ccc(-c2coc3cc(OC(C)=O)cc(OC(C)=O)c3c2=O)cc1 | – | inactive | inactive | -2.95% (inactive) | 3.34% | 2.84% | inactive |
| COC(=O)C(N)CS (stereo not drawn) | – | inactive | inactive | 6.93% (inactive) | 11.1% | 22.7% | inactive |
